From PubChem BioAssay
FBA Mtb inh: inhibitors of M. tuberculosis fructose-bisphosphate aldolase; inhibition, % at 1 µM; AID 588726; purified M. tuberculosis FBA, fluorescence read-out; 360,000 compounds, 2.3% hits; P9WQA3; in the data active = inhibition above about 27%;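 also: 0% = vehicle and 100% = reference inhibitor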
GDH-TPI counter: inhibits GDH-TPI coupling enzymes, artifact for Mtb FBA screen; 360,000 compounds, 1.2% hits; inhibition, % at 4.8 µM; AID 588335; GDH-TPI coupled enzyme counterscreen, NADH absorbance;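 also: 0% = DMSO wells and 100% = wells lacking the enzyme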
CCHF vOTU inh: blocks the CCHF virus ovarian tumor domain protease; CCHFV vOTU protease, Pep-AMC fluorescence; 370,000 compounds, 0.55% hits; AID 651958; inhibition, % at 11.5 µM; also: 0% = vehicle wells with enzyme and 100% = no enzyme wells
RecA intein inh: blocks M. tuberculosis RecA intein splicing; P9WHJ3; cell-free RecA intein splicing, fluorescence; inhibition, % (no concentration beside the values); 290,000 compounds, 0.75% hits; in the data active = inhibition above about 30%;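 also: 0% = vehicle wells and 100% = reference inhibitor control wells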
Target sequence (P9WHJ3 whole entry, looked up): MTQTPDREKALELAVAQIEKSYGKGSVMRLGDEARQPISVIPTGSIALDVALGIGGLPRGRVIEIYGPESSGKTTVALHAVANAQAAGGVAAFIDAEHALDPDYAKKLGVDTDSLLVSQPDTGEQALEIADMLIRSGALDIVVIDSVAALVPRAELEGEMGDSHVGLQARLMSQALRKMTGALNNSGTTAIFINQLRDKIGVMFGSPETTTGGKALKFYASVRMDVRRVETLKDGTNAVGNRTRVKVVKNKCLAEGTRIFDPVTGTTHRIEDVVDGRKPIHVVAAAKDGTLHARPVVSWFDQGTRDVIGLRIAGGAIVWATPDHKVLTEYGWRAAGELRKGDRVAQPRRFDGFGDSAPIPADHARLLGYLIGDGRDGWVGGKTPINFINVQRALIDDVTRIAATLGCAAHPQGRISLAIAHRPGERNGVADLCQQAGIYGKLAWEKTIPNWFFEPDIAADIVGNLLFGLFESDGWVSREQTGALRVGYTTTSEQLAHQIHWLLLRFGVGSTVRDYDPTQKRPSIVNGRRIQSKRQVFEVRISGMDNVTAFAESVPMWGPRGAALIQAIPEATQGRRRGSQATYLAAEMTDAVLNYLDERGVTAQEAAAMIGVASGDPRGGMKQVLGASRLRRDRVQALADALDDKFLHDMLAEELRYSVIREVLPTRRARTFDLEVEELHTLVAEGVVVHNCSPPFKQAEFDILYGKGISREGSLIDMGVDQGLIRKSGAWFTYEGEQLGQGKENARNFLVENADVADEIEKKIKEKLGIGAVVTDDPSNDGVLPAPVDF
* marks the source's active call; other numbers are inactive results; i = inactive; . = no result shown; + = active, no number. Sampled rows, rich in hits. Any-hit rate of the full collection: about 4.2%. Rule as the data show it, unless noted: active = inhibition above about 30%; inactive = the rest.

SMILES	FBA Mtb inh	GDH-TPI counter	CCHF vOTU inh	RecA intein inh
COc1cccc(C(=O)Nc2cc(-c3cn4cccnc4n3)ccc2C)c1	+	15.8	-296.3	-2.5
Cc1ccc2c(c1)c1nnc(SCC(=O)Nc3ccc(N(C)C)cc3)nc1n2CC(=O)O	-1.6	16.3	10.7	39.1*
CCOc1cc(C(c2c(C)[nH][nH]c2=O)c2c(C)[nH][nH]c2=O)ccc1OS(=O)(=O)c1ccccc1	0.5	-2.5	-3.6	97.1*
CCOc1ccc(Cl)cc1S(=O)(=O)N1CCCC1	-0.7	-7.9	-2.4	0.3
CC(CCc1ccccc1)NC(=O)COC(=O)c1ccc([N+](=O)[O-])cc1 (centres undefined)	2.0	-5.6	-6.0	0.4
COc1ccc(/C=C/C(=O)C2(O)CCCCC2)cc1	-0.4	38.8*	6.1	1.3
O=C1CCN(C(=O)CCCn2c(=O)oc3ccccc32)CC1	3.9	-10.1	-11.7	-2.4
O=C1NC(=O)/C(=C/c2ccccc2OCc2ccccc2)S1	-1.2	31.7*	20.6	14.3
CC(C)(C)CC(=O)Nc1cccc(-c2cn3cccnc3n2)c1	+	6.8	-182.9	-0.5
O=C(N/N=C/c1ccc(F)cc1)c1cc(-c2ccc3c(c2)OCO3)n[nH]1	-0.6	-2.1	4.8	-2.3
Cc1cc(=O)oc2c(CN3CCCC3)c(O)c(Cl)cc12	+	5.6	-408.6	-106.5
Cc1ccc(S(=O)(=O)c2c(N)n(CC3CCOC3)c3nc4ccccc4nc23)cc1 (centres undefined)	+	21.9	-154.3	-14.6
Cc1cc(C)c(S(=O)(=O)ON2C(=O)c3ccccc3C2=O)cc1C	37.5*	8.4	-13.6	59.7*
CCCC(=O)Nc1ccc2nn(-c3ccc(OC)cc3)nc2c1	+	24.8	-270.5	5.1
COc1cc2cc(C(=O)N/N=C/c3ccccc3Cl)[nH]c2cc1OC	3.3	46.5*	3.7	-1.6
CCCSc1nnc(Sc2nnnn2-c2ccccc2)s1	0.3	13.3	2.7	47.1*
Nc1cccn2c(-c3ccc(Cl)cc3)cnc12	7.3	5.6	5.3	11.9
CCCNc1oc(-c2cccc3ccccc23)nc1C#N	148.1*	19.6	-74.9	.
COc1cc2cc(C(=O)N/N=C/c3ccc(F)cc3)[nH]c2cc1OC	-0.5	46.2*	17.9	-2.7
Cc1[nH][nH]c(=O)c1C(c1ccccc1[N+](=O)[O-])C(C#N)C#N (centres undefined)	4.9	-0.6	-17.6	69.5*
Cc1ccc(S(=O)(=O)NC(CC(C)C)C(=O)Oc2ccc3c4c(c(=O)oc3c2)CCC4)cc1 (centres undefined)	+	9.4	-158.4	16.5
CCN(CC)c1ccc(/C=N/NC(=O)CNC(=O)/C=C/c2ccco2)cc1	7.5	43.6*	24.2	1.1
NS(=O)(=O)c1ccc(N2N=C(c3ccccc3)CC2c2ccc(F)cc2)cc1 (centres undefined)	+	9.4	-199.4	-27.0
CCOC(=O)c1ccc(Nc2ncnc3ccccc23)cc1	1.7	57.3*	22.8	1.0
Cc1nc(N/N=C/c2cccnc2)cc(N2CCOCC2)n1	-1.6	30.7*	22.6	.
SMILES	FBA Mtb inh	GDH-TPI counter	CCHF vOTU inh	RecA intein inh
CNC(=O)c1cc2c(=O)n3cc(C)ccc3nc2n(C(C)C)c1=N	+	11.3	-23.9	-406.2
Nc1ccc(-c2nc3ncccc3o2)cc1	+	42.7*	-345.4	-0.7
Cc1cc(C)c(C)c(S(=O)(=O)ON2C(=O)c3ccccc3C2=O)c1C	35.2*	1.9	6.0	.
c1ccc2c(c1)NC1(CCCCCC1)n1c-2nc2ccccc21	160.7*	11.7	-221.3	-22.0
CCCCOc1ccc(S(=O)(=O)NC(=O)C2(C)CCN2C(=O)CCc2ccccc2)cc1 (centres undefined)	0.9	2.7	6.6	.
Cc1cc[n+](-c2[nH]c(=O)sc2/C=N/N=C(\[O-])c2ccccc2)cc1	-0.8	27.6	-0.3	3.6
COc1cccc(NC(=O)c2nc3ncccn3n2)c1	0.6	3.8	-0.2	-0.4
Cc1cc2c(c(=O)n1C)C(Cc1ccccc1)C(C#N)=C(N)O2 (centres undefined)	19.2	-8.9	-67.8	-27.2
COc1ccccc1NC(=O)c1c[nH]c2ccccc12	-1.5	-0.7	12.4	3.1
O=C(N/N=C/c1ccc2c(c1)OCO2)c1ccc2c(c1)OCCO2	3.0	42.1*	5.0	-2.9
CCOC(=O)C1CCN(C(=O)c2cccc(C(=O)N3CCC(C(=O)OCC)CC3)c2)CC1	-3.9	-11.4	10.8	4.8
COC(=O)N1C[C@H](OCc2ccc3c(c2)OCO3)[C@H]2C[C@@H]1c1ccccc1O2	.	.	-8.2	.
CCOC(=O)c1sc(=NC(=O)c2ccco2)n(C)c1C	1.4	37.8*	-8.3	-7.9
CCOc1ccccc1Oc1c(C)oc2c(CN3CCN(C)CC3)c(O)ccc2c1=O	138.5*	42.1*	-222.4	.
O=Cc1cc2cc3c(cc2nc1Cl)OCCO3	.	.	.	2.2
Cc1ccc(C(=O)NC2CCN(CC(=O)Nc3ccccc3Cl)CC2)cc1	0.3	0.8	-4.8	.
CCCCc1cc(=O)oc2cc(O)cc(O)c12	128.8*	9.3	-165.8	-20.0
O=C1N/C(=N/N=C/c2ccc(O)cc2)SC1Cc1ccccc1 (centres undefined)	-5.0	62.0*	-5.7	-3.4
CCn1nc(NS(=O)(=O)c2ccc([N+](=O)[O-])cc2)c2cc3cccc(C)c3nc21	1.8	7.6	3.2	0.2
CN(C)c1ccc(/C=N/NC(N)=S)cc1[N+](=O)[O-]	-2.5	42.6*	23.1	-4.4
CCCc1cc(=O)oc2cc(C)c(CN3CCCC3)c(O)c12	10.6	14.1	3.0	-0.7
COc1ccc(Nc2nc(N3CCOCC3)nc(N3CCOCC3)n2)c(OC)c1	-0.3	-6.0	-8.7	0.5
O=C(COC(=O)c1ccc2ncsc2c1)Nc1ccccc1Cl	-1.5	-4.6	18.7	.
Cc1cc(C)c(OCC(=O)Nc2nnc(-c3ccco3)o2)c(C)c1	-2.6	17.1	11.3	-0.2
O=C(NC(=S)Nc1ccccc1N1CCCC1)c1ccccc1[N+](=O)[O-]	-1.6	-3.0	-0.7	3.7
SMILES	FBA Mtb inh	GDH-TPI counter	CCHF vOTU inh	RecA intein inh
O=C(NCCO)c1cc2c([nH]c3ccccc32)c(-c2ccc(F)cc2)n1	21.4	17.2	-12.3	3.3
CC1(C)CC(=O)C(C=Nc2ccc3cn[nH]c3c2)=C(O)C1	4.2	39.3*	0.1	4.1
Cc1ccc(CNC(=O)c2ccc(F)c(S(=O)(=O)N3CCOCC3)c2)cc1	3.1	7.1	0.5	.
CN(C)CCCn1c(N)c(C#N)c2nc3ccccc3nc21	146.2*	16.4	-251.6	i
COC(=O)C1=CN(Cc2ccc(OC)c(OC)c2)C=C(C(=O)OC)C1c1cccc(F)c1	123.3*	0.7	-98.5	.
COCCNC(=O)C1(C)CCCN(C(=O)c2ccccc2)C1 (centres undefined)	-0.9	7.1	-3.1	.
Cc1ccc(C(=O)OCC(=O)Nc2ccc(C)c(S(=O)(=O)N3CCCCC3)c2)o1	-1.9	0.9	-2.2	.
CCOC(=O)c1cc(-c2ccc(/C=C3/C(=O)N(c4ccc(C(=O)O)cc4)N=C3C)o2)ccc1Cl	-0.5	0.7	-0.7	8.1
CNc1ncc(C(=O)c2ccc(Cl)c(Cl)c2)s1	-0.9	34.1*	9.3	1.5
CCN(CC)Cc1c(O)c(Cl)cc2c(C)cc(=O)oc12	+	10.2	-335.2	-152.4
CN(C(=O)c1ccc(NC(=O)Cc2cccc(NC(=O)C3CCN(C(=O)C4CCCC4)CC3)c2)cc1)C1CCCC1	0.6	4.3	2.1	.
